Data taken from PubChem BioAssay AID1159580 (chemical genetic matrix, 2015).
Values joined by “and” are separate entries in the source; they are usually repeats but may differ in a detail not shown here. Equal values may be shown once. The campaign covered roughly 5,500 compounds. About 2,000 (36%) were called active. Roughly 18% stayed inconclusive and do not appear here. No stated cut-off is given here; in the data, active means normalized growth mostly below about 0.91 (no sharp cut-off); inconclusive means no clear call, values can overlap the other calls; inactive means mostly above about 0.92. Some of the results follow.

Experiment: chemical genetic growth profiling, strain panel (AID 1159580);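 further: tested at 20 µM; growth read once vehicle control cultures reached saturation at 30 °C; 1 = growth at the plate median or of vehicle wells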
Conditions: S. cerevisiae deletion strains, growth OD

Measured: normalized growth

Cc1ccccc1OCC(O)CO (centres undefined)
inactive: locus YAL013W, strain DEP1, stronger effect = lower value 1.02 | locus YAL021C, strain ccr4, stronger effect = lower value 0.971 | locus YAL026C, strain drs2, stronger effect = lower value 0.974 | locus YAL030W, strain snc1, stronger effect = lower value 0.967 | locus YBL061C, strain skt5, stronger effect = lower value 0.962 | locus YBR009C, strain hhf1, stronger effect = lower value 0.985 | locus YBR021W, strain FUR4, stronger effect = lower value 1.03 | locus YBR023C, strain chs3, stronger effect = lower value 0.964 | locus YBR171W, strain sec66, stronger effect = lower value 0.973 | locus YBR229C, strain ROT2, stronger effect = lower value 1.02 | locus YBR231C, strain swc5, stronger effect = lower value 0.98 | locus YBR279W, strain paf1, stronger effect = lower value 0.974 | locus YCL011C, strain gbp2, stronger effect = lower value 0.971 | locus YCL016C, strain dcc1, stronger effect = lower value 0.967 | locus YCL029C, strain bik1, stronger effect = lower value 0.998 | locus YCL061C, strain MRC1, stronger effect = lower value 0.993 | locus YCL069W, strain vba3, stronger effect = lower value 0.981 | locus YCR088W, strain abp1, stronger effect = lower value 0.969 | locus YDL005C, strain med2, stronger effect = lower value 0.976 | locus YDL035C, strain GPR1, stronger effect = lower value 1.03 | locus YDL040C, strain nat1, stronger effect = lower value 0.967 | locus YDL074C, strain BRE1, stronger effect = lower value 1.05 | locus YDL101C, strain DUN1, stronger effect = lower value 1.03 | locus YDL134C, strain PPH21, stronger effect = lower value 1.04 | locus YDL185W, strain tfp1, stronger effect = lower value 0.99 | locus YDL192W, strain arf1, stronger effect = lower value 0.991 | locus YDR001C, strain nth1, stronger effect = lower value 0.983 | locus YDR069C, strain doa4, stronger effect = lower value 0.966 | locus YDR101C, strain arx1, stronger effect = lower value 1 | locus YDR137W, strain rgp1, stronger effect = lower value 0.997 | locus YDR159W, strain sac3, stronger effect = lower value 0.977 | locus YDR162C, strain NBP2, stronger effect = lower value 1.02 | locus YDR195W, strain ref2 0.957 | locus YDR297W, strain sur2, stronger effect = lower value 0.978 | locus YDR318W, strain mcm21, stronger effect = lower value 1.01 | locus YDR334W, strain swr1, stronger effect = lower value 0.964 | locus YDR335W, strain msn5, stronger effect = lower value 0.988 | locus YDR388W, stronger effect = lower value 0.987 | locus YDR392W, strain spt3, stronger effect = lower value 0.981 | locus YDR502C, strain sam2, stronger effect = lower value 0.99 | locus YEL003W, strain gim4, stronger effect = lower value 0.97 | locus YEL037C, strain rad23, stronger effect = lower value 0.969 | locus YEL061C, strain CIN8 (second series), stronger effect = lower value 0.968 | locus YEL061C, strain CIN8, stronger effect = lower value 1.01 | locus YER015W, strain faa2, stronger effect = lower value 0.976 | locus YER016W, strain bim1, stronger effect = lower value 0.988 | locus YER110C, stronger effect = lower value 0.99 | locus YER111C, strain swi4, stronger effect = lower value 0.97 | locus YER155C, strain BEM2 (second series), stronger effect = lower value 0.969 | locus YER155C, strain BEM2, stronger effect = lower value 1.01 | locus YER167W, strain BCK2, stronger effect = lower value 1.01 | locus YFR010W, strain ubp6, stronger effect = lower value 0.972 | locus YGL078C, strain dbp3, stronger effect = lower value 1 | locus YGL086W, strain mad1, stronger effect = lower value 1.01 | locus YGL167C, strain pmr1, stronger effect = lower value 0.969 | locus YGL173C, strain kem1, stronger effect = lower value 0.969 | locus YGL227W, strain vid30, stronger effect = lower value 0.976 | locus YGL240W, strain doc1, stronger effect = lower value 0.971 | locus YGL248W, strain PDE1, stronger effect = lower value 1.03 | locus YGL253W, strain hxk2, stronger effect = lower value 0.971 | locus YGR135W, strain pre9, stronger effect = lower value 0.99 | locus YGR229C, strain SMI1, stronger effect = lower value 1.03 | locus YGR252W, strain gcn5, stronger effect = lower value 0.989 | locus YHR013C, strain ard1, stronger effect = lower value 0.965 | locus YHR027C, strain rpn1, stronger effect = lower value 0.969 | locus YHR030C, strain SLT2, stronger effect = lower value 1.01 and 0.978 | locus YHR079C, strain IRE1 (second series), stronger effect = lower value 0.992 | locus YHR079C, strain IRE1, stronger effect = lower value 0.973 | locus YHR094C, strain hxt1, stronger effect = lower value 0.986 | locus YHR129C, strain ARP1, stronger effect = lower value 1.02 | locus YHR142W, strain chs7, stronger effect = lower value 0.964 | locus YHR200W, strain rpn10, stronger effect = lower value 1 | locus YIL066C, strain RNR3, stronger effect = lower value 1.04 | locus YIL073C, strain SPO22, stronger effect = lower value 1.08 | locus YIL125W, strain kgd1, stronger effect = lower value 0.99 | locus YIR030C, strain dcg1, stronger effect = lower value 0.989 | locus YJL092W, strain hpr5, stronger effect = lower value 0.99 | locus YJL095W, strain BCK1 (second series), stronger effect = lower value 0.977 | locus YJL095W, strain BCK1, stronger effect = lower value 1.05 and 0.98 | locus YJL115W, strain asf1, stronger effect = lower value 0.977 | locus YJL129C, strain trk1, stronger effect = lower value 0.971 | locus YJL134W, strain LCB3, stronger effect = lower value 1.01 | locus YJL154C, strain vps35, stronger effect = lower value 0.973 | locus YJL164C, strain tpk1, stronger effect = lower value 0.969 | locus YJL166W, strain qcr8, stronger effect = lower value 0.978 | locus YJL168C, strain set2, stronger effect = lower value 0.991 | locus YJL187C, strain SWE1 (second series), stronger effect = lower value 1.03 | locus YJL187C, strain SWE1, stronger effect = lower value 0.979 | locus YJR043C, strain POL32, stronger effect = lower value 1.02
